TROY signal inh: inhibitors of TROY-driven NF-kB signaling, primary screen, Q293 LMP1-TROYcd cells, NF-kB luciferase, uHTS; actives 0.98% (n = 360,000); AID 1347056, 2019; inhibition, % at 10 µM; Q293 LMP1-TROYcd NF-kB luciferase reporter, 4 h;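 active = compounds whose plate-normalised and pattern-corrected inhibition of the luciferase reporter signal at the single screening dose is 50% or more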
TWEAK Fn14 block: inhibitors of TWEAK-Fn14 signaling, primary screen, luciferase reporter cells, uHTS; TWEAK-stimulated Fn14 reporter cells, luciferase luminescence, 8 h; inhibition, % at 10 µM; actives 2% (n = 360,000); AID 1159606, 2016; in the data active = inhibition above about 50%
HSF-1 act: HSF-1 activators, primary screen, NIH3T3-HGL cells, MG132 stress, luminescence, single point; NIH3T3-HGL HSF-1 luciferase reporter, 8 h; 100% = twice DMSO control signal; activation, % at 9 µM; actives 1.7% (n = 300,000); AID 504408, 2011;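 active = mean replicate activation of at least 50% with a set share of replicates each reaching 50%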;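 also: 0% = median of the neutral control wells and 100% = twice that signal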
LMP1 NFkB inh: EBV LMP1-driven NF-kappaB luciferase reporter inhibitors, primary screen, cell-based, luminescence, single point | AID 504558, 2011 | actives 0.69% (n = 350,000) | inhibition, % at 12.5 µM | LMP1-induced NF-kappaB luciferase reporter cells; in the data active = inhibition above about 41%;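 also: 0% = neutral control wells and 100% = reference inhibitor control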
HSP90 refold inh: HSP90 inhibitors, primary screen, cell lysate, luminescence; Heat shock protein HSP 90 (rabbit reticulocyte lysate; luciferase refolding); Rabbit reticulocyte lysate, luciferase refolding luminescence, 3 h; inhibition, % at 5.6 µM; actives 0.91% (n = 290,000);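 active = inhibition above the screen-wide mean plus 3 SD, computed separately per campaign, cut at about 16% in these data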;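 also: 0% = DMSO wells and 100% = 60 µM geldanamycin wells; inhibitors lower the luminescence because luciferase stays unfolded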
HSF1 inhib: HSF1 inhibitors in luciferase reporter cells, primary screen, cell-based, NIH3T3, luminescence; NIH3T3-HGL HSE-luciferase, MG132-induced, luminescence 8 h; stronger effect = lower value; activity change, negative = inhibition, % at 7.5 µM (by protocol); actives 0.77% (n = 300,000);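 active = more than half of replicate wells show activity change below -50%, luminescence cut by over half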;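 also: luciferase reports HSF-1 transcriptional activity via heat shock element; 0% = median of DMSO wells and -100% = zero luminescence signal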
Active calls of the source: *; / = not tested or not shown; ! = a repeat was not active. An excerpt weighted towards active compounds, which were near 4.7% of everything screened.

SMILES	TROY signal inh	TWEAK Fn14 block	HSF-1 act	LMP1 NFkB inh	HSP90 refold inh	HSF1 inhib
CCCS(=O)(=O)NC(=O)C1(C)CCN(C(=O)c2ccc3ccccc3c2)C1 (stereo not given)	8.0	9.6	/	/	/	/
CCOC(=O)c1c(-c2ccc(C)o2)csc1NC(=O)CN1CCN(CC)CC1	10.8	-4.5	/	-8.0	3.2	/
C(=C\c1ccccc1)/CN1CCN(C(CCc2ccccc2)c2nnnn2-c2ccc3c(c2)OCCO3)CC1 (stereo not given)	14.9	19.6	/	/	/	/
COC(=O)c1ccc(CSc2ccccc2NC(=S)Nc2cccc(C(F)(F)F)c2)o1	-27.3	-17.0	/	1.5	/	/
COCCNC(=O)C1(C)CCN(C(=O)c2nc(C)oc2C)C1 (stereo not given)	3.4	-4.3	/	/	/	/
CCc1nc2c(OCC(=O)c3ccc(F)cc3)cccn2c1N(C)C(=O)C(C)C	5.6	-15.0	/	/	/	/
CCOc1ccc(CN(C)C(=O)c2cccc(S(=O)(=O)Nc3ccccc3OC)c2)cc1OC	0.6	-0.4	/	1.1	/	/
Cn1c(NCC(O)CO)nc2c1c(=O)n(Cc1ccc(Cl)c(Cl)c1)c(=O)n2C (stereo not given)	4.9	10.2	15.8	-3.0	2.1	0.4
CC[C@H]1CN2CCc3cc(OC)c(OC)cc3C2C[C@@H]1C[C@H]1NCCc2cc(OC)c(OC)cc21 (stereo not given in full)	85.8*	95.4*	/	88.0*	/	/
Cc1cc2cc(CN(Cc3ccco3)C(=S)NCC3CCCO3)c(=O)[nH]c2cc1C (stereo not given)	13.9	31.9	70.2*	2.8	-2.3	45.6
CC12c3ccccc3C(c3ccccc31)C1C(=O)N(Cc3cccnc3)C(=O)[C@H]12 (stereo not given in full)	-3.6	8.4	69.6*	-8.9	2.3	29.3
COc1ccc(Nc2ccc([N+](=O)[O-])cn2)cc1	-31.5	-19.0	15.4	-23.1	-0.7	2.9
CC(C)c1ccccc1-n1c(SCC(=O)N2CCc3ccccc3C2)nc2ccccc2c1=O	54.2*	45.5	31.6	-1.6	4.5	7.6
Cc1ccc(Cl)cc1NC1=C/C(=N\S(=O)(=O)c2cccs2)c2ccccc2C1=O	70.6*	99.7*	-94.7	59.5*!	7.5	-94.3*
CCOC(=O)NNC(=O)CCn1c2c(c3ccccc31)CCCC2	46.6	59.3*	-17.0	14.1	-1.3	-12.5
O=C(Cc1coc2ccc3ccccc3c12)NC1CCCc2ccccc21 (stereo not given)	16.5	43.0	64.9*	-10.6	0.9	34.6
CCOc1ccc(NS(=O)(=O)c2ccc(C(=O)N(CC)CC(=O)NCc3cccs3)cc2)cc1	-1.1	-3.0	12.3	1.0	8.0	15.2
COC(=O)c1ccc(/C=C/c2nc3ccccc3c(=O)[nH]2)cc1	-2.8	34.2	62.3*	-13.6	8.0	32.3
COC(=O)C1=C(C)N(c2cc(C)cc(C)c2)/C(=C/c2ccc(O)cc2)C1=O	12.7	57.9*	22.5	51.6*	0.6	6.9
O=C1/C(=C\c2ccc(Cl)c(Cl)c2)CN(C(=O)CCN2CCOCC2)C/C1=C/c1ccc(Cl)c(Cl)c1	77.5*	106.6*	/	2.5	/	/
Cc1cccc(S(=O)(=O)c2c(N)n(/N=C/c3ccccc3)c3nc4ccccc4nc23)c1	-11.9	15.5	6.7	1.0	-0.3	-1.0
CCN(CC)Cc1c(O)ccc2c(=O)c(-c3ccc4c(c3)OCCO4)coc12	-54.3	0.6	-5.8	1.3	-1.7	2.9
O=c1cc(-c2cccc(F)c2)oc2ccccc12	31.6	-29.0	/	-9.9	/	/
COc1ccc(C(=O)c2sc(Nc3ccccc3)c(C(=O)Nc3ccc(OC)c(OC)c3)c2N)cc1	-11.4	-19.3	1.6	1.1	0.7	11.8
COc1ccc(C2CC(c3ccccc3)=NN2c2ccc(S(N)(=O)=O)cc2)cc1OC (stereo not given)	2.6	-1.0	20.0	-1.5	3.7	11.1
SMILES	TROY signal inh	TWEAK Fn14 block	HSF-1 act	LMP1 NFkB inh	HSP90 refold inh	HSF1 inhib
COc1cc(NC(=O)c2cnc(N)o2)cc(C(=O)Nc2cccc(C(F)(F)F)c2)c1	24.7	57.1*!	-5.9	26.4	/	-0.8
COc1cc(/C=C/C(=O)OCC(=O)NCc2ccco2)ccc1OC(F)F	-3.5	-14.5	7.3	1.7	2.4	3.5
CC(C)C(=O)N1CCN(c2ccc(NC(=O)COc3ccccc3[N+](=O)[O-])cc2)CC1	49.0	75.5*	20.4	12.1	-1.0	32.1
Cc1c(C=O)c2ccccn2c1C(=O)c1ccccc1Cl	1.7	0.2	9.8	53.0*	3.1	0.0
CCn1c(=NC(=O)c2ccc(S(=O)(=O)N3CCOCC3)cc2)sc2cccc(OC)c21	37.8	59.7*	4.2	26.5	3.5	-0.1
CC12CCC(=O)N1C(C(=O)Nc1cccc3ccccc13)CS2 (stereo not given)	-0.5	6.2	70.0*	-11.3	/	40.2
CN(C)c1cccc2c(S(=O)(=O)Nc3ccccn3)cccc12	62.3*	83.6*	-3.0	-18.9	-0.9	-4.0
Cc1ccc(S(=O)(=O)N2C[C@H]3C(=O)C[C@@H](c4ccc(Cl)cc4)N(S(=O)(=O)c4ccc(C)cc4)[C@H]3C[C@H]2c2ccc(Cl)cc2)cc1	-24.9	-28.0	/	/	/	/
O=C(NCC1CC1(Cl)Cl)Nc1ccc(Cl)c(Cl)c1 (stereo not given)	53.0*	28.7	33.8	-13.8	-10.9	25.6
COc1ccc2c(c1)CCc1c(C(=O)NCC(C)C)noc1-2	-42.1	12.6	58.1*	-1.0	4.3	33.8
O=C(/C=C/c1cccc([N+](=O)[O-])c1)N1CCN(c2ccccn2)CC1	0.5	-3.4	2.9	-4.8	1.9	-6.3
Oc1c(N=NC(=S)Nc2ccccc2F)c2ccccc2n1Cc1ccccc1	30.4	20.5	-29.3	45.1*	2.8	-35.8
COc1ccc(/C=C/C(=O)c2ccc3c(c2)OCCO3)cc1[N+](=O)[O-]	-34.3	37.4	24.4	19.2	3.8	21.6
Nn1c(SCC(=O)NCc2ccccc2)nnc1C1CC1	2.9	9.6	52.3*	1.6	-0.1	12.5
COCCN(C(=S)Nc1c(C)cc(C)cc1C)C(C)c1cccnc1 (stereo not given)	-4.9	-2.6	-1.4	-0.3	0.8	-7.9
O=c1ccc2ccccc2c2ccccc12	52.1*	93.9*	/	/	/	/
Cc1ccc(NC(=O)CCc2nnc3ccc(NCc4ccco4)nn23)cc1	-19.6	39.7	-2.1	-2.9	0.0	2.2
COC(=O)c1ccc(CN2CCN(C3CCCCC3)C(CCO)C2)cc1 (stereo not given)	-2.0	7.0	-72.3	3.5	-2.3	-64.2*
NS(=O)(=O)c1ccc(N/C=C\C(=O)c2ccc(F)cc2)cc1	-71.4	-17.9	73.7*	-34.0	-0.2	27.1
Cn1c(N/N=C/c2c[nH]c3ccccc23)nc2ccccc21	-43.7	0.1	61.2*	-17.8	0.3	36.5
C/C(=N\NC(=O)C1(C)CC1(Br)Br)c1cccc(NC(=O)c2ccc(C)o2)c1 (stereo not given)	16.2	55.7*	-6.5	5.7	-4.9	9.2
O=C(NCc1ccccc1)C1c2ccccc2OCC(=O)N1Cc1ccco1 (stereo not given)	-7.3	4.6	/	/	/	/
